This note sets out measurements from ChEMBL document CHEMBL4513216, “Probing the Open Global Health Chemical Diversity Library for Multistage-Active Starting Points for Next-Generation Antimalarials” (ACS Infect Dis, 2020).

Structures are written as SMILES. Hit rate of the full screen: of about 69,000 compounds, about 8,600 (12%) showed an effect of 50% or more. The sample holds strong results, similar compounds and a random draw of the others, so the mix is not that of the screen.

This experiment concerns Plasmodium berghei. Kind of experiment: Screen against P. berghei liver stage (PbLuc), transformed with Luciferase, at 10uM. Type of experiment: functional, HepG2. The conditions noted are these: tested at 10 uM.
On to `Cn1cncc1-c1nnc([C@H]2CCN(Cc3cccnc3)C2)o1`, for which the INHIBITION worked out at 39.8%. Under `Cc1cc(C)c2c(c1)C(CC(=O)O)C(=O)N2` (configuration not stated) stands 54.8%; under `Cc1cnn(CC2CCCCN2CC(=O)Nc2cccnc2)c1` (configuration not stated), 33.4%; under `CCn1ccnc1CN1CCOC(Cn2cccn2)C1` (configuration not stated), 37.9%.

For `CC(C)=CCC1(CO)CCCN(S(C)(=O)=O)C1` (configuration not stated), the INHIBITION was determined as 28.7%. Under `CC(C)n1c2ccccc2c2c1cc(C(=O)N(C)C)n2S(C)(=O)=O` stands 49.4%; under `CN(C)c1cc(CNC(=O)c2ccccc2S(C)(=O)=O)ccn1`, -19.4%. As to `COc1cc(C)nc(N2CCN(C(=O)CN(C)C3CC3)CC2)n1`, the INHIBITION stood at -3.18%. The figure for `CC(=O)N1CCCC(c2nccnc2-c2ccc(CO)cc2)C1` (configuration not stated) is 20.2%; for `Cc1ccc(-c2nc(CNC(C)Cn3cccn3)cs2)o1` (configuration not stated) it is -27.9%; for `CCOCCCNC(=O)C1(C)CCC(=O)N1c1ccccc1OC` (configuration not stated) it is 32.1%. For `CNS(=O)(=O)c1cccc(C(C)NCc2ccsc2)c1` (configuration not stated), the INHIBITION worked out at 36.3%.

With `CCC(=O)N1CCN(C(=O)Nc2ccc(Cl)cc2)[C@H]2CS(=O)(=O)C[C@H]21`, the INHIBITION was 61%. Regarding `Cc1cccc(C(=O)N2CC(C(=O)NCC3CC3)C3(CCOCC3)C2)n1` (configuration not stated), the INHIBITION is listed as 37.1%.

With `Fc1cnc(NCC2Cn3nnc(-c4ccccc4)c3CO2)nc1` (configuration not stated), the INHIBITION was 50.9%. With `Cn1cc(C(=O)NC[C@@H]2OC[C@H]3CN(Cc4ccco4)CC[C@H]32)cn1`, the INHIBITION was -1.53%.

Turning to `Cc1cc(C)c(OCC(=O)NS(=O)(=O)c2c(C)noc2C)c(C)c1`, the INHIBITION was 55.1%. On to `CCOc1ccccc1C1CCCN1` (configuration not stated), for which the INHIBITION is 15.8%. Under `COc1ccc(CCCNCc2c(C)nn(C)c2N(C)C)cc1OC` stands 45.7%.

On to `CC(=O)c1ccc(-n2c(C)cn(CCC#N)c2=O)cc1`, for which the INHIBITION stood at 5.36%. Under `COC1(CNC(=O)c2ccoc2)CCSC1` (configuration not stated) stands 14.2%; under `Cn1cnnc1-c1ccnc(NCc2ccccc2)c1`, 57.7%; under `CC(C)N1[C@H](Cn2cccn2)C[C@@H]2CN(C3CCOCC3)CC[C@@H]21`, 33%. Under `Cc1nnc2n1CC(CNc1cnc3ccccc3n1)CC2` (configuration not stated) stands 60.1%; under `CC(C)n1c2ccccc2c2c1cc(C(=O)O)n2C(=O)N(C)C`, 57.5%; under `Cn1c(CN2CCOCC2)nnc1C1CCCN(C(=O)CCC2CC2)C1` (configuration not stated), 8.51%. The figure for `COC(=O)CC(c1cccnc1)c1oc(C)cc(=O)c1O` (configuration not stated) is -14.8%.

With `CC(=O)N1CCCC(c2cccc(-n3ccnc3)n2)C1` (configuration not stated), the INHIBITION was 36.7%. As to `CCS(=O)(=O)N1Cc2nnn(C)c2C(COCCN(C)C)C1` (configuration not stated), the INHIBITION amounted to 48.2%.

Regarding `COCCN1C(=O)CCC12CCCN(Cc1ccccc1F)C2` (configuration not stated), the INHIBITION is 44.5%.

Take `Cn1cc(CN2CCC3(CCCN(Cc4ccccn4)C3)CC2)cn1`: the INHIBITION is -3.19%. As for `CCc1cnc(C)nc1NCc1cnc2c(c1)CCC2`, the INHIBITION was 46.4%.

`CCn1nnc(NCc2ccc(-c3ccc(Br)cc3)o2)n1`: the INHIBITION is 12.3%. Turning to `Cn1ncc2c1CCCC2NCc1cccc2c1OCCCO2` (configuration not stated), the INHIBITION came to 50.3%. The figure for `Cc1ccc(N2C[C@H]3CCC[C@@H](CN4CCOCC4)[C@H]3C2)nn1` is 61.9%; for `Cc1cc(S(=O)(=O)Nc2onc(C)c2C)c(C)s1` it is 4.1%; for `CN1CCC(CCNC(=O)N2CCN(Cc3ccon3)CC2)CC1` it is 23.5%. The figure for `COc1cccc(CNC(=O)c2cc(C)nc(N3CCCCC3)n2)c1` is 4.97%; for `Cc1nc(C)n(CC2CCCN2CC(=O)NC2CCOCC2)n1` (configuration not stated) it is 38.5%; for `CNC(=O)Cc1coc(-c2ccc(F)cc2)n1` it is 48.1%. Under `COc1cc(C(=O)N2CCCS2(=O)=O)ccc1OC(C)C` stands 66.7%.

For the compound `O=C1NCCN1C1CCCN(Cc2coc(-c3ccc(F)cc3)n2)C1` (configuration not stated), the INHIBITION is listed as 75.2%.

On to `COCCN1CCC(Cc2cncc(-c3ccc(C(=O)O)cc3)n2)CC1`, for which the INHIBITION was found to be 31.6%. On to `Fc1ccccc1CN1CCC(c2n[nH]c(C3CC3)n2)CC1`, for which the INHIBITION is -5.92%. `CN(Cc1csc(-c2cccs2)n1)Cc1cccnc1N`: the INHIBITION is on record as 55.9%. Under `Cc1nn(C)c2c(=O)n(Cc3ccc(F)cc3)nnc12` stands -10.77%; under `Cc1cc(C(=O)NCc2cccn2C)nn1C`, 9.55%. In the case of `O=C(c1cc[nH]n1)N(Cc1cccc(O)c1)CC1CC1`, the INHIBITION is 5.64%. For the compound `COc1ccc(C)cc1-n1cnnc1C1CCOCC1`, the INHIBITION is on record as 13.5%. As to `CCC(CO)N(Cc1cccnc1)C(=O)c1ccoc1C` (configuration not stated), the INHIBITION stood at 3.13%. The figure for `CSc1nc(C)cc(N2CCC(c3ncc[nH]3)CC2)n1` is 44.6%; for `Cc1nc(C)n(CC2CCCN(Cc3cc(C#N)ccc3F)C2)n1` (configuration not stated) it is -2.53%. Under `Cn1cc(NC(=O)Cc2ccccc2Br)cc1C(N)=O` stands -3.21%; under `O=C(COc1ccccc1)N(Cc1ccncc1)C1CC1`, 61.9%. For the compound `NC(=O)c1ccc(N2CCCCC2)c(NC(=O)c2cc(F)ccc2F)c1`, the INHIBITION is 93.1%. Under `CN1CCN(c2cc(CNC(=O)c3ccc(Cl)o3)ccn2)CC1` stands 38.45%.

For the compound `CCN(C)C(C(=O)Nc1ccc2c(c1)CCC(=O)N2)c1ccccc1` (configuration not stated), the INHIBITION is reported as 36.3%. Under `Cc1cnn(CC2CCCN2Cc2noc(-c3ccccc3)n2)c1` (configuration not stated) stands 23.5%. In the case of `O=C(CCC1CCCN(S(=O)(=O)C2CC2)C1)Nc1ccc(Cl)cc1` (configuration not stated), the INHIBITION stood at 28%. In the case of `Cc1ccc(-c2nc3cc(S(=O)(=O)N4CCCC4)ccc3n2C)o1`, the INHIBITION is given as 14.1%.

`Cc1nc(CNC(=O)N2CCN(c3ccc(Cl)cn3)CC2)no1`: the INHIBITION was found to be 49.1%. Regarding `O=C(C1CCOCC1)N1CCO[C@H]2[C@H](OCc3ccncc3)CC[C@@H]21`, the INHIBITION is 14.1%. On to `CC(Cn1cccn1)NCc1csc(COc2ccccc2)n1` (configuration not stated), for which the INHIBITION was -2.53%.

Regarding `CCC(C(=O)NC1CCCC1)n1ccc2ncccc2c1=O` (configuration not stated), the INHIBITION is on record as -13.2%.

For the compound `Cc1nc(CN(C)C2CCN(Cc3ccc4c(c3)CCC4)C2)no1` (configuration not stated), the INHIBITION stood at 31.3%. Turning to `Cc1cc(C)c(N(CC(O)CNCc2ccco2)S(C)(=O)=O)c(C)c1` (configuration not stated), the INHIBITION is 9.96%. The figure for `Cc1ccnn1CCC(=O)N1CCN(C2CCc3ccccc3C2)CC1` (configuration not stated) is -5.08%.

On to `CSC(C)(C)CNC(=O)NCc1cccc(-n2cncn2)c1`, for which the INHIBITION is -17.9%. Consider `CC(NCc1ccsc1)c1ccc2c(c1)NC(=O)CO2` (configuration not stated), for which the INHIBITION amounted to 22.15%. In the case of `CCCN1CCC(Nc2cc(-c3ccccc3)ccc2OC)CC1`, the INHIBITION amounted to 78.9%. The figure for `CC(=O)N1CCCN(C(=O)c2ccc(Sc3ccccn3)cc2)CC1` is -0.217%; for `COc1ccc(OCC(O)CN2CCN(c3nccs3)CC2)cc1` (configuration not stated) it is 8.9%; for `CCc1cnc(N2CC[C@H]3[C@@H]2CCC(=O)N3c2cccnc2)nc1` it is -24.1%. Under `O=S(=O)(Cc1ccccc1)c1nnc(N2CCOCC2)s1` stands 0%; under `Cc1nc(C)n(C2CCCN(C(=O)COc3cccc(C#N)c3)C2)n1` (configuration not stated), 22.3%; under `CCN(CC)S(=O)(=O)N1CCCN(CC2CCCO2)CC1` (configuration not stated), 41.7%. The figure for `COc1ccccc1OC1CCN(Cc2cccnc2)CC1` is 5.91%; for `Cc1nn(C)cc1CN1CCCCCC1c1ccc(Cl)cc1` (configuration not stated) it is 13.6%.

As for `Cc1cc(C(F)(F)F)nn1CCNC(=O)C(C)n1ccnc1C(C)C` (configuration not stated), the INHIBITION is listed as 85.5%. Under `Fc1cccc(-n2nc(C3CC3)nc2CCn2cnnn2)c1` stands 24.8%. With `O=C(NC1CC1)C(c1ccccc1)N1CCn2c(nnc2C2CC2)C1` (configuration not stated), the INHIBITION is reported as 6.05%. The figure for `COCC(=O)NCCn1nc(-c2cc(C)oc2C)ccc1=O` is -0.275%; for `Cc1[nH]c2ccccc2c1-c1ccnc(N[C@@H](C)CO)n1` it is 85.7%.

For `O=C(NC1CC1)c1nc(COc2ccc3c(c2)OCO3)no1`, the INHIBITION is 35.1%. As to `NCCc1cn(Cc2ccccn2)c2ccccc12`, the INHIBITION is -18.2%. Under `Cc1ccc(CC(=O)N(C)CC2(O)CCCN(c3ccccn3)C2)s1` (configuration not stated) stands -2.11%; under `O=C(c1scc2c1OCCO2)N1CCOC(Cc2ccc(F)cc2)C1` (configuration not stated), 0.72%; under `CC(=O)N1CCCC1C(=O)NCCOc1c(C)cccc1C` (configuration not stated), -57.4%. The figure for `CC(=O)N1CCN(C2CCCCc3ccccc32)CC1` (configuration not stated) is -1.16%. Consider `Cc1occc1C(=O)N1CCO[C@H]2[C@H](OCc3cccnc3)CC[C@@H]21`, for which the INHIBITION was found to be 34.4%. `N#Cc1ccccc1N1CC2(CCCCN2CC2CC2)CC1=O` (configuration not stated): the INHIBITION is reported as 15.3%. Regarding `CN(C)C1CCN(C(=O)c2cc3c(s2)CCN3C(=O)C2CC2)CC1`, the INHIBITION is reported as 49.1%. In the case of `CCn1c(Cn2cncn2)nnc1C1CCN(C2CCOCC2)CC1`, the INHIBITION is 15.7%. As to `Cc1ccc(C)c(-n2ncc(NC(=O)NC3(C)CCOC3)c2C)c1` (configuration not stated), the INHIBITION stood at 33.2%. The figure for `Cn1cnnc1C1CCN(C(=O)COCc2ccccc2Cl)CC1` is 39.2%; for `CN(Cc1ccncc1)C1CC2(CCN(c3ncc(F)cn3)CC2)C1` it is 55.5%. Under `OCC1COCCN(Cc2cc(C3CCCCC3)no2)C1` (configuration not stated) stands 41%. `CC(C)Cc1cc(C(=O)N2CCC(Oc3cccnc3)CC2)n(C)n1`: the INHIBITION came out at 5.11%. Under `CCOc1ccccc1-c1cc(N)[nH]n1` stands 16.2%; under `CCn1ccnc1CN1CCN(CC(=O)NC(C2CC2)C2CC2)CC1`, 51.85%. For the compound `O=C(c1cnccn1)N1CCN(Cc2cccnc2)c2ncccc2C1`, the INHIBITION is 11.5%.

Consider `Cc1noc(-c2ccc(Oc3cccc(CN4CCCC4)c3F)nc2)n1`, for which the INHIBITION was 35%. Turning to `Cc1cc(NC(C)c2nncn2C2CCCC2)n2nc(C)c(C)c2n1` (configuration not stated), the INHIBITION worked out at 32.1%. Under `OC(CN1CCN(Cc2cc(F)cc(F)c2)CC1)C1CC1` (configuration not stated) stands 5.85%. In the case of `O=C(C1CCC1)N1CCC(C(=O)N2CCC(c3ccc(F)cc3)C2)CC1` (configuration not stated), the INHIBITION stood at 62.8%. Take `CCN(CC1CCCN(CCc2cccc(OC)c2)C1)C(=O)CN(C)C` (configuration not stated): the INHIBITION stood at 16%. Regarding `Cn1cc(C2CCCN2CCC(=O)N2CCc3sccc3C2)cn1` (configuration not stated), the INHIBITION came out at 19.2%.
